Measured values taken from PubChem BioAssay (Tox21).
Values joined by “and” are separate entries in the source; they are usually repeats but may differ in a detail not shown here. Equal entries are not always repeated. Inconclusive results are not listed. Entries that show only a call come without a potency. More than one record can exist for a structure, and the calls need not agree. Active and inactive are the calls of the source. Unless noted, calls come from the whole dose curve; as a rule, active = well fitted curve in the direction sought with a large enough effect in the repeat runs; inconclusive = weak or mixed curves; inactive = no such curve, though single readings can be large; an effect the other way counts as inactive or inconclusive.

How the values were obtained:
[1] = qHTS assay to identify small molecule antagonists of the glucocorticoid receptor (GR) signaling pathway - cell viability counter screen (AID 720693); note: nearly all actives have a fitted effect of over 55% in size
[2] = qHTS assay for identifying genotoxic compounds that show differential cytotoxicity against isogenic chicken DT40 cell lines with known DNA damage response pathways - wild type cell line (AID 743012); note: nearly all actives have a fitted effect of over 60% in size; note: potency is the fitted concentration of half-maximal effect
Method in brief: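 Cytotoxicity in repair-proficient parental chicken DT40 cells serves as the comparator for Rad54/Ku70- and Rev3-deficient lines. Cells were exposed to compounds for 40 h at 37 C/5% CO2, and ATP-based luminescence (CellTiter-Glo) measured viability.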

[3] = qHTS assay for identifying genotoxic compounds that show differential cytotoxicity against isogenic chicken DT40 cell lines with known DNA damage response pathways - Rev3 mutant cell line (AID 743014); note: nearly all actives have a fitted effect of over 55% in size; note: potency is the fitted concentration of half-maximal effect
[4] = qHTS assay for identifying genotoxic compounds that show differential cytotoxicity against isogenic chicken DT40 cell lines with known DNA damage response pathways - Rad54/Ku70 mutant cell line (AID 743015); note: nearly all actives have a fitted effect of over 60% in size; note: potency is the fitted concentration of half-maximal effect
[5] = qHTS assay to identify small molecule antagonists of the androgen receptor (AR) signaling pathway - cell viability counter screen (AID 743033; note: nearly all actives have a fitted effect of over 45% in size)
[6] = qHTS assay to identify small molecule antagonists of the androgen receptor (AR) signaling pathway using the MDA cell line - cell viability counter screen (AID 743041; note: nearly all actives have a fitted effect of over 45% in size)
Method in brief: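 qHTS viability read-out; MDA-kb2 AR-luc; R1881-stimulated; 16 h exposure at 37C, 0% CO2; CellTiter-Fluor, 30 min; fluorescence intensity.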

[7] = qHTS assay to identify small molecule antagonists of the thyroid receptor (TR) signaling pathway (AID 743065); note: nearly all actives have a fitted effect of over 55% in size; note: potency is the fitted concentration of half-maximal effect
Method in brief: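 GH3.TRE-Luc rat pituitary cells carrying two TR response elements driving luciferase were plated for 4 h, given compound plus 1 nM T3 (final), and incubated 23.5 h at 37 C. ONE-Glo luminescence measured reporter inhibition; CellTiter-Fluor fluorescence tracked cytotoxicity.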

[8] = test system: thyroid hormone receptor (rat, GH3 cells); test: qHTS assay to identify small molecule agonists of the thyroid receptor (TR) signaling pathway (AID 743066; calls by dose curve)
[9] = biological target: Estrogen receptor (Homo sapiens) (UniProt P03372); test: qHTS assay to identify small molecule antagonists of the estrogen receptor alpha (ER-alpha) signaling pathway (AID 743069; active = well fitted curve in the direction sought with a large enough effect in the signal ratio in the repeat runs, not every such curve was filed as active; the % refers to the signal ratio)
Sequence of Estrogen receptor (Homo sapiens) (P03372 whole entry, looked up): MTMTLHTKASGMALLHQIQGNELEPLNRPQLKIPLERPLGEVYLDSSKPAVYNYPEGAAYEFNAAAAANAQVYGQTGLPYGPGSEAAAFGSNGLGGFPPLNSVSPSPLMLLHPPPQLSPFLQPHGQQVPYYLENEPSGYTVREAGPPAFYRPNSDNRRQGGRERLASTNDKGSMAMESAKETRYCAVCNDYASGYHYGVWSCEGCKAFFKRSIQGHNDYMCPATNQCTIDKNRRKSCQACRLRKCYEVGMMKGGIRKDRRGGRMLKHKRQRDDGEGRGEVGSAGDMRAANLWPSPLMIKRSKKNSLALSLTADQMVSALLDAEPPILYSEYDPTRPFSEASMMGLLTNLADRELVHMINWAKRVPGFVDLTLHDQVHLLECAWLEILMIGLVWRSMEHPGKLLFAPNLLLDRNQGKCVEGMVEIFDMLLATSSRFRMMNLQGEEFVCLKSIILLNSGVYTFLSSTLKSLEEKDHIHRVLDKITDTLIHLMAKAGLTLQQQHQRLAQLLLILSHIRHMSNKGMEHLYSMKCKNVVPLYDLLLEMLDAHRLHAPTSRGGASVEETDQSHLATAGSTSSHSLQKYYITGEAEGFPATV
Method in brief: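 Screening used a UAS-driven beta-lactamase reporter integrated into HEK293 cells expressing ER-alpha, stimulated with 17beta-estradiol alongside test compounds over 18 hr at 37C; signal came from LiveBLAzer B/G FRET fluorescence.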

[10] = qHTS assay to identify small molecule antagonists of the estrogen receptor alpha (ER-alpha) signaling pathway - cell viability counter screen (AID 743074; calls by dose curve; note: nearly all actives have a fitted effect of over 45% in size)
[11] = biological target: Estrogen receptor (Homo sapiens) (UniProt P03372); test: qHTS assay to identify small molecule agonists of the estrogen receptor alpha (ER-alpha) signaling pathway (AID 743075; calls by dose curve; note: potency is the fitted concentration of half-maximal effect)
[12] = biological target: Estrogen receptor (Homo sapiens) (UniProt P03372); test: qHTS assay to identify small molecule agonists of the estrogen receptor alpha (ER-alpha) signaling pathway using the BG1 cell line (AID 743079); note: nearly all actives have a fitted effect of over 20% in size; note: potency is the fitted concentration of half-maximal effect
[13] = qHTS assay to identify small molecule antagonists of the estrogen receptor alpha (ER-alpha) signaling pathway using the BG1 cell line (AID 743080; calls by dose curve; note: nearly all actives have a fitted effect of over 25% in size)
Method in brief: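 Antagonist mode: compounds in DMSO were pinned onto BG1-Luc-4E2 cells alongside 17beta-estradiol agonist, incubated 21.5 h, and ERE-driven luciferase measured with ONE-Glo. Cytotoxicity was multiplexed using CellTiter-Fluor fluorescence.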

[14] = qHTS assay to identify small molecule antagonists of the estrogen receptor alpha (ER-alpha) signaling pathway using the BG1 cell line - cell viability counter screen (AID 743081);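 note: compound given together with 17beta-estradiol as the ER stimulus; nearly all actives have a fitted effect of over 45% in size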
[15] = biological target: Aromatase (Homo sapiens) (UniProt P11511); test: qHTS assay to identify aromatase inhibitors (AID 743083); note: nearly all actives have a fitted effect of over 55% in size; note: potency is the fitted concentration of half-maximal effect
Sequence of Aromatase (Homo sapiens) (P11511 whole entry, looked up): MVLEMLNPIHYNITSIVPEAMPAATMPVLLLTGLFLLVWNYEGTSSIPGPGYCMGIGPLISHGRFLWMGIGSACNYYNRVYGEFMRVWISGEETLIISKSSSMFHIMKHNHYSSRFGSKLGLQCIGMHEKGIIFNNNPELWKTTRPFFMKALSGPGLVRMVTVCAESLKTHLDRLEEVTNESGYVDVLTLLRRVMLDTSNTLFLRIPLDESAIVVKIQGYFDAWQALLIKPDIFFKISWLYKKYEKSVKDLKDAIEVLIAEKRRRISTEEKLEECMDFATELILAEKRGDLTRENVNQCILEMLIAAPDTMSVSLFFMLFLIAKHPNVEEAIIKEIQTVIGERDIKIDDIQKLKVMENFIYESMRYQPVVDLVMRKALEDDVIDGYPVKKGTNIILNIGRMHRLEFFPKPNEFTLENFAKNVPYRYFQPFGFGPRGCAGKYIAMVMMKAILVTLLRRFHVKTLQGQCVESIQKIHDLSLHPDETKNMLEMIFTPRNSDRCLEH

[16] = biological target: Androgen receptor (Homo sapiens) (UniProt P10275); test: qHTS assay to identify small molecule antagonists of the androgen receptor (AR) signaling pathway (AID 743035; active = well fitted inhibition curve with a large enough effect in the signal ratio in the repeat runs, not every such curve was filed as active; the % refers to the signal ratio; note: potency is the fitted concentration of half-maximal effect)
Sequence of Androgen receptor (Homo sapiens) (P10275 whole entry, looked up): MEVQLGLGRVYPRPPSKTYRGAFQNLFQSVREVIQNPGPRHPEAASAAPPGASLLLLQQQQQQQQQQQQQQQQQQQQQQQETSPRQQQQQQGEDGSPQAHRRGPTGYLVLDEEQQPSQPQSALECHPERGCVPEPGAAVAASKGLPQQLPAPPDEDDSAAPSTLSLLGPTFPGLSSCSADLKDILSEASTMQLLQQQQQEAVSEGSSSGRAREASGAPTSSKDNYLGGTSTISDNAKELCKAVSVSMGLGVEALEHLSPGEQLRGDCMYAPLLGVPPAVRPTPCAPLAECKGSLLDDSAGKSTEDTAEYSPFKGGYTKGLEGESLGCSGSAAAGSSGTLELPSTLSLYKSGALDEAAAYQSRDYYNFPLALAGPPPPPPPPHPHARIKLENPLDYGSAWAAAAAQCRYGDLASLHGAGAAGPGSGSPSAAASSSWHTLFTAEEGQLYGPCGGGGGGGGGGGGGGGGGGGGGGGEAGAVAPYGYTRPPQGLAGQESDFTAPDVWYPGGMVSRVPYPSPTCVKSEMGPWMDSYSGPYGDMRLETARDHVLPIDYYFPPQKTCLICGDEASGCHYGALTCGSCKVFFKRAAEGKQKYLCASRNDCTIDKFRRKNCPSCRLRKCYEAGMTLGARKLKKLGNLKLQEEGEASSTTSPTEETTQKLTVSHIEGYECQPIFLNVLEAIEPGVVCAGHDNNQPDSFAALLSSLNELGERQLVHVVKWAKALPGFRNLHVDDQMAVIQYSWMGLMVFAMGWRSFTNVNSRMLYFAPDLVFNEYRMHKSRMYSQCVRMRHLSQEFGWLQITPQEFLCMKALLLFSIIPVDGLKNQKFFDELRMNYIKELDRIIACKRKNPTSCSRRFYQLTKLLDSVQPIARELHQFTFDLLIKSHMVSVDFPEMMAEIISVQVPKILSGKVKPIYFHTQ
Method in brief: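 Steps: seed AR-UAS-bla GripTite HEK293 cells, incubate 4 h at 37C; pin in test compound, then add agonist R1881; incubate 16 h at 37C; add LiveBLAzer B/G FRET substrate, 2 h at room temperature; read fluorescence.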

[17] = biological target: Androgen receptor (Homo sapiens) (UniProt P10275); test: qHTS assay to identify small molecule agonists of the androgen receptor (AR) signaling pathway (AID 743036; active = well fitted activation curve with a large enough effect in the signal ratio in the repeat runs, with a control signal flat, not every such curve was filed as active; the % refers to the signal ratio)
Method in brief: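 Quantitative HTS of the Tox21 10K library in HEK293 cells bearing a stably integrated UAS-controlled beta-lactamase reporter. Compound exposure lasted 16 h at 37C. Reporter activity was detected by FRET substrate fluorescence after 2 h at room temperature.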

[18] = biological target: Androgen receptor (Homo sapiens) (UniProt P10275); test: qHTS assay to identify small molecule agonists of the androgen receptor (AR) signaling pathway using the MDA cell line (AID 743040; note: nearly all actives have a fitted effect of over 20% in size); conditions: MDA-kb2 AR-luc cells, MMTV luciferase, 16 h; activity change: at 70.3 µM (top of the series), stronger effect = higher value
Method in brief: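 Agonist activity is measured as luciferase luminescence in human MDA-kb2 cells whose MMTV reporter responds to both AR and GR. Compounds in DMSO incubate 16 h at 37C, 0% CO2, and ONE-Glo is read after 30 min.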

[19] = biological target: Androgen receptor (Homo sapiens) (UniProt P10275); test: qHTS assay to identify small molecule antagonists of the androgen receptor (AR) signaling pathway using the MDA cell line (AID 743042; note: nearly all actives have a fitted effect of over 55% in size; note: potency is the fitted concentration of half-maximal effect)
Method in brief: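 MDA-kb2 cells (human breast carcinoma, stably carrying an MMTV-luciferase reporter responsive to AR and GR) were plated at 3,000 cells/well and preincubated 5 hr at 37C, then given compound plus R1881 agonist for 16 h. ONE-Glo luminescence was read.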

[20] = qHTS assay to identify small molecule antagonists of the thyroid receptor (TR) signaling pathway - cell viability counter screen (AID 743064); note: nearly all actives have a fitted effect of over 50% in size; note: potency is the fitted concentration of half-maximal effect
Method in brief: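 Rat GH3 pituitary tumor cells stably expressing two TR response elements driving luciferase were plated, rested 4 h, then dosed with library compounds and T3 (1 nM final). After 23.5 h at 37 °C, CellTiter-Fluor was added for 30 min and fluorescence recorded.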

Row | Structure (SMILES) | Potency [1] | Potency [2] | Potency [3] | Potency [4] | Potency [5] | Potency [6] | Potency [7] | Potency [8] | Potency [9] | Potency [10] | Potency [11] | Potency [12] | Potency [13] | Potency [14] | Potency [15] | Potency [16] | Potency [17] | Potency [18] | Potency [19] | Potency [20]
1 | COc1ccc(C=O)cc1 | inactive | inactive | inactive | inactive | inactive | inactive | inactive | inactive | inactive | inactive | inactive | inactive | inactive | inactive | inactive | – | – | – | – | –
2 | Oc1cc(Cl)c(Cl)cc1Cl | inactive | inactive | inactive and 68.6 µM (active) | inactive and 61.1 µM (active) | inactive | inactive | inactive | inactive | – | inactive | – | – | – | inactive | inactive | – | – | – | – | –
3 | Cc1ccc(OP(=O)(Oc2ccc(C)cc2)Oc2ccc(C)cc2)cc1 | inactive | – | 38.6 µM (active) | 43.2 µM (active) and 48.6 µM (active) | inactive | – | inactive | inactive | – | inactive | – | – | – | inactive | inactive | – | – | – | – | –
4 | CCCCCCCCC(=O)NCc1ccc(O)c(OC)c1 | inactive | inactive | inactive and 68.6 µM (active) | inactive | inactive | inactive | 54.5 µM (active) | inactive | inactive | inactive | inactive | inactive | inactive | inactive | inactive | – | – | – | – | –
5 | c1cc(OCC2CO2)ccc1Cc1ccc(OCC2CO2)cc1 (centres undefined) | – | 13.7 µM (active) | 2.44 µM (active) and 1.54 µM (active) | 61.4 µM (active) and 15.4 µM (active) | inactive | inactive | 24.4 µM (active) and 21.7 µM (active) | inactive | – | inactive | inactive | inactive | inactive | inactive | inactive | inactive | inactive | inactive | inactive | 43.5 µM (active) and 48.6 µM (active)
6 | C[C@]12CCC(=O)C(O)=C1CC[C@@H]1[C@@H]2CC[C@]2(C)C(=O)CC[C@@H]12 | inactive | 29.8 µM (active) and 26.6 µM (active) | – | 29.8 µM (active) and 26.6 µM (active) | inactive | inactive | inactive | inactive | – | inactive | 23.9 µM [activator] (active) and 21.3 µM [activator] (active) and 34.7 µM [activator] (active) | 11.9 µM (active) and 5.96 µM (active) and 5.45 µM (active) | inactive | inactive | 75 nM (active) and 53.1 nM (active) and 27.3 nM (active) | – | – | – | – | –
7 | CCc1cccc(CC)c1N(COC)C(=O)CCl | – | 19.3 µM (active) | 5.91 µM (active) and 5.45 µM (active) | 29.6 µM (active) and 10.9 µM (active) | inactive | inactive | 54.5 µM (active) | inactive | – | inactive | inactive | inactive | inactive | inactive | 61.1 µM (active) | 26.7 µM (active) and 38.9 µM (active) | inactive | inactive | 61.1 µM (active) | inactive
